# According to PubChem BioAssay (NCATS):
# Results filed as inconclusive are left out. Entries that show only a call come without a potency. Calls of active or inactive are those of the source. Calls come from the whole dose curve; as a rule, active = well fitted curve in the direction sought with a large enough effect; inconclusive = small, poorly fitted or top-dose-only effect, or another doubt; inactive = no such curve, though single readings can be large; an effect the other way counts as inactive or inconclusive.
# Key:
# [1] = qHTS to identify inhibitors of the type 1 interferon - major histocompatibility complex class I in skeletal muscle: primary screen against the NCATS LOPAC collection (AID 1347405);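 note: lytic HiBiT luminescence reporting HLA-B protein level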; note: potency is the fitted concentration of half-maximal effect
# Method in brief: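 CRISPR-engineered immortalized human myoblasts (C25cl48) with HiBiT fused to endogenous HLA-B*08:01, stimulated with 4 ng/ml IFN-beta. LOPAC compounds tested as a 7-point 1:4.3 titration (top 46 uM final), 24 h at 37 C; lytic HiBiT luminescence read.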
# [2] = qHTS for inhibitors of adenylyl cyclases using a fission yeast platform: a pilot screen against the NCATS LOPAC library (AID 1347410)
# Method in brief: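 Fission yeast qHTS: CHP2027 cells (AC9-GNAS-PDE4D2, fbp1-GFP), 5x10^6 cells/mL working density, EMM + His/Lys/Ura; LOPAC at up to 57 µM final; 18 h dark, 30C; GFP by laser cytometry. DPI positive control, DMSO vehicle.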
# [3] = qHTS to identify inhibitors of the type 1 interferon - major histocompatibility complex class I in skeletal muscle: primary screen against the NCATS Mechanism Interrogation Plate v5.0 (MIPE) Libary (AID 1347411); note: nearly all actives have a fitted effect of over 65% in size
# Method in brief: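 Immortalized human myoblasts (C25cl48) with HiBit knocked into endogenous HLA-B*08:01 were stimulated with 4 ng/ml IFN-beta and given compounds in 11-point 1:3 titration from 46 uM. After 24 h at 37 C, lytic HiBiT luminescence was read.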
# [4] = Validation qHTS assay for inhibitors of Activation Induced Cytidine Deaminase (AID): UDG Counterscreen signal (AID 1347427)
# Method in brief: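 Counterscreen read of UDG activity (2 U/mL, 4/3x) in the FRET deamination format with AID (1 uM, 4/3x), DJC20/DJC23 substrates (250 nM, 4x), 4 h at room temperature. NaOH stop, fluorescence at 560 ex/665 em.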
Compound,Potency [1],outcome [2],outcome [3],Potency [4]
Cc1cccc(C(=O)NCN2CCN(c3ccccc3C#N)CC2)c1,inactive,inactive,–,–
CCCCC[C@H](CC(=O)NO)C(=O)N[C@H](C(=O)N1CCC[C@H]1CO)C(C)C,inactive,inactive,–,–
CCCc1c(OCCCOc2ccc(OCC(=O)O)cc2)ccc(C(C)=O)c1O,inactive,inactive,inactive,inactive
CCC(=O)N1CCN(C(=O)c2ccccc2)CC1,inactive,inactive,–,–
NC(N)=[N+]1CCc2ccccc2C1,inactive,inactive,–,inactive
CC[n+]1c(/C=C/C=C2/N(C)c3ccccc3C2(C)C)sc2ccccc21,5.01 µM (active),inactive,–,–
Cn1c(=O)c2[nH]c(C3CCCC3)nc2n(C)c1=O,inactive,inactive,–,–
O=C(O)C1=CCCN(CCON=C(c2ccccc2)c2ccccc2)C1,inactive,inactive,–,–
N[C@@H](CCCC(=O)O)C(=O)O,inactive,inactive,–,–
N#Cc1cc2nc(O)c(O)nc2cc1[N+](=O)[O-],inactive,inactive,–,–
COC1(C2=NCCN2)COc2ccccc2O1 (stereo not drawn),inactive,inactive,–,–
Cn1c(=O)[nH]c2ncn(C)c2c1=O,inactive,inactive,–,–
CNCCc1cnc(CCC(c2ccccc2)c2ccccc2)[nH]1,inactive,inactive,–,–
OC1(c2ccc(Cl)cc2)CCN(Cc2c[nH]c3ccccc23)CC1,inactive,inactive,–,–
Nc1ccc(-c2ccc3ccccc3n2)cc1,inactive,inactive,–,–
c1ccc(C(NCCNC(c2ccccc2)c2ccccc2)c2ccccc2)cc1,inactive,inactive,–,–
Nc1ccc(-c2nc3ccc(-c4nc5ccc(N)cc5[nH]4)cc3[nH]2)cc1,inactive,inactive,–,–
O=c1cc(O)cc(/C=C/c2ccc(O)c(O)c2)o1,inactive,inactive,–,–
CN1CCc2cc(Cl)c(O)cc2[C@@H](c2ccccc2)C1,inactive,inactive,–,–
C[C@@H](NCCc1ccc(O)cc1)[C@@H](O)c1ccc(O)cc1,inactive,inactive,–,inactive
CC(C)NC[C@H](O)COc1ccc(CC(N)=O)cc1,inactive,inactive,–,inactive
N[C@@H](Cc1c[nH]c2ccccc12)C(=O)O,inactive,inactive,–,inactive
COc1ccccc1N1CCN(CCCNc2c(C)c(=O)n(C)c(=O)n2C)CC1,inactive,inactive,–,inactive
CC(=O)/C(C)=N/O,inactive,inactive,–,inactive
N=C(N)SCCc1cnc[nH]1,inactive,inactive,–,inactive
CCOC(=O)C12CC1/C(=N/O)c1ccccc1O2 (stereo not drawn),inactive,inactive,–,inactive
NC/C=C\C(=O)O,inactive,inactive,–,inactive
O=C(O)c1ccccc1Nc1ccccc1,inactive,inactive,–,inactive
